Records with an inconclusive call do not appear. Calls of active or inactive are those of the source. The calls were made as follows: active = hit-call score of the fitted dose curve at least 0.9, where 1 is the maximum; inconclusive = response in the unintended direction; inactive = score below 0.9.
Test: CCTE_Simmons_CellTiterGLO_HEK293T: Viability Assessment in CCTE's Assays for Thyroperoxidase (TPO) Inhibition, Simmons Lab (AID 2283665);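 as to AC50: cells exposed to compound for 24 h before readout; actives reduce ATP signal below DMSO vehicle meaning cytotoxicity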
Description: CCTE_Simmons_CellTiterGLO_HEK293T is a cell-based, single-readout assay that uses HEK293T, a human kidney cell line, with measurements taken at 24 hours after chemical dosing in a 384-well plate.CCTE_Simmons_CellTiterGLO_HEK293T is the assay component measured from the CCTE_Simmons_CellTiterGLO_HEK293T assay. It is designed to make measurements of ATP content, a form of viability reporter, as detected with bioluminescence signals by Luciferase-coupled ATP quantitation technology. This is a secondary cytotoxicity assay to CCTE_Simmons_AUR_TPO to estimate a cellular tolerance limit.Data from the assay component CCTE_Simmons_CellTiterGLO_HEK293T was analyzed at the endpoint, CCTE_Simmons_CellTiterGLO_HEK293T, in the positive analysis fitting direction relative to DMSO as the negative control and baseline of activity. Using a type of viability reporter, measures of ATP content for loss-of-signal activity can be used to understand the viability. This assay was run in parallel with aeid 1508 as a means of indicating the range of chemical cytotoxicity or reactivity. To generalize the intended target to other relatable targets, this assay endpoint is annotated to the cell cycle intended target family, where the subfamily is cytotoxicity.
Human HEK293T cells (GenHunter; Nashville, Tennessee) were seeded overnight in 384-well, solid white assay plates (Greiner, BioExpress) at a density of 10 000 cells per well in 65 ul Dulbecco's Modified Eagle Medium (Life Technologies; Carlsbad, California) supplemented with 1% fetal bovine serum (HyClone; Logan, Utah). Test compounds were administered using the HDRT as described earlier to achieve a 0.5% final DMSO concentration. Cells were then incubated at 37C for 24 hr in a humidified 5% CO2 incubator. Cell Titer Glo (Promega; Madison, WI) reagent (25 ul) was then added by the BioTek MicroFlo and microplates were incubated at room temperature in the dark for 20min. Plates were read on a plate reader (FLUOStar Optima) using an endpoint luminescence protocol (top read). Three biological replicates of technical singles were run for every chemical concentration tested. A titrated range of DCNQ served as a positive control on each plate of the cytotoxicity screening assay.Test chemicals were administered as a titrated series of 8 concentrations from 5 nM up to 87.5 uM [final] for 24 hours prior to single endpoint detection. Three biological replicates of technical singles were run for every chemical concentration tested. Dimethylsulfoxide [DMSO] was used as the vehicle control. Dichlone [DCNQ] was used as the positive control and was administered as a titrated series of 8 concentrations from 1 nM up to 100 uM [final].
For `CC=Cc1ccc(O)c(OC)c1`, the outcome was “inactive”. In the case of `COc1ccc(C)cc1N`, the outcome is reported as “inactive”. For `Cc1cccc(C)c1O`, the outcome was “inactive”. With `COc1cc(S(=O)(=O)O)c(C)cc1N=Nc1c(O)ccc2cc(S(=O)(=O)O)ccc12` the AC50 was 13.4 µM (active). With `Cc1cc(=O)[nH]c(=S)[nH]1` the outcome was “inactive”. With `CC(=O)OC/C=C(\C)CCC=C(C)C` the AC50 was 24.6 µM (active). For `CCCCC(CC)COC(=O)CC(C(=O)OCC(CC)CCCC)S(=O)(=O)O` (stereo unspecified), the AC50 was 15.8 µM (active). In the case of `CCOc1ccc2c(c1)C(C)=CC(C)(C)N2`, the AC50 is reported as 48.8 µM (active). In the case of `Cc1ccc(C)c(O)c1C`, the outcome is reported as “inactive”. In the case of `O=c1c(O)c(-c2ccc(O)c(O)c2)oc2cc(O)cc(O)c12`, the AC50 is reported as 27.1 µM (active). With `C[C@]12C=CC(=O)C=C1CC[C@@H]1[C@@H]2C(=O)C[C@@]2(C)[C@H]1CC[C@]2(O)C(=O)CO` the outcome was “inactive”. With `CCNc1cccc(C)c1` the outcome was “inactive”. For `C=CCc1ccc(O)c(OC)c1`, the outcome was “inactive”. For `CC(C)(C)c1cc(O)c(C(C)(C)C)cc1O`, the AC50 was 27.5 µM (active). In the case of `Oc1ccc2ccccc2c1N=Nc1ccccc1`, the AC50 is reported as 17 µM (active). In the case of `Cc1ccc(N(C)C)cc1`, the outcome is reported as “inactive”. With `Nc1nc(N)c2nc(CNc3ccc(C(=O)N[C@@H](CCC(=O)O)C(=O)O)cc3)cnc2n1` the AC50 was 0.189 µM (active). With `CC1=C(/C=C/C(C)=C/C=C/C(C)=C/CO)C(C)(C)CCC1` the AC50 was 12 µM (active). In the case of `Nc1ccc(S(=O)(=O)c2ccc(N)cc2)cc1`, the outcome is reported as “inactive”. With `Cc1cc(NC(=O)C(=O)O)cc(C)c1Oc1ccc(O)c2c1CCC2` the outcome was “inactive”. For `CN1CCCC1=O`, the outcome was “inactive”. In the case of `CN[C@H]1CC[C@@H](c2ccc(Cl)c(Cl)c2)c2ccc(S(N)(=O)=O)cc21`, the AC50 is reported as 9.23 µM (active). In the case of `CCCc1cc(=O)[nH]c(=S)[nH]1`, the outcome is reported as “inactive”. For `Nc1ccccc1N`, the outcome was “inactive”. In the case of `Cc1c(C(=O)O)c(O)cc2c1C(=O)c1c(O)c([C@@H]3O[C@H](CO)[C@@H](O)[C@H](O)[C@H]3O)c(O)c(O)c1C2=O`, the AC50 is reported as 12.6 µM (active). For `Cc1oc(-c2ccccc2)nc1CCOc1cccc2c1ccn2CCC(=O)O`, the outcome was “inactive”.

— PubChem BioAssay (EPA / NIEHS)
